IMPase Li cell: qHTS Assay for Identifying the Cell-Membrane Permeable IMPase Inhibitors: Potentiation with Lithium | Potency, µM (titrated, usually from 59.4 µM), without a hit: top-dose activity, negative = IMPase inhibition, most hits filed as inhibitors | CHO-M1 cells, IP1 TR-FRET (IP-One), carbachol + lithium | 0.35% of 210,000 active;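 note: IP1 builds up when IMPase is blocked and the TR-FRET signal falls; potency is the fitted concentration of half-maximal effect; plate controls were basal vehicle for no effect and high inhibitor control for full effect; nearly all actives have a fitted effect of over 50% in size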
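Steps: plate 2000 CHO-M1 cells per well and culture 16–30 h; add compound and lithium; incubate 30 min, 37C; add d2-IP1 tracer and Eu cryptate anti-IP1 antibody in lysis buffer; read after 10 min at room temperature.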
HPGD block: qHTS Assay for Inhibitors of HPGD (15-Hydroxyprostaglandin Dehydrogenase); purified HPGD, NADH fluorescence kinetic, PGE2 substrate; 4.3% of 150,000 active; Potency, µM, inactives show at the top dose activity change, negative = inhibition, actives largely listed as inhibitors; 15-hydroxyprostaglandin dehydrogenase [NAD(+)] (Homo sapiens), P15428; AID 894, 2007; active = well fitted inhibition curve with a large enough effect, not every such curve was filed as active; inconclusive = small, poorly fitted or top-dose-only effect, or another doubt; inactive = no such curve, though single readings can be large or run the other way; note: potency is the fitted concentration of half-maximal effect
Target sequence (P15428 whole entry, looked up): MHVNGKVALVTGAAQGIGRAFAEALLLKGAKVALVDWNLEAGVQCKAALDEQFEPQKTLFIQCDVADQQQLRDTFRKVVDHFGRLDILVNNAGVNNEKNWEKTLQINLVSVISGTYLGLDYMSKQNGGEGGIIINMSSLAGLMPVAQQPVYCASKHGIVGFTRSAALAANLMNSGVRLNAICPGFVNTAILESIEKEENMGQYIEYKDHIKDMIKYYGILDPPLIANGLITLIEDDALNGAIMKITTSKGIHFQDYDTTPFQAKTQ
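NADH formation kinetics: reaction with 30 uM PGE2 and 1 mM NAD+ (final), 20 nM enzyme, Tris-HCl pH 8 with Tween 20, after 15 min compound preincubation at room temperature. Fluorescence change, last versus first of five reads.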
ALOX15B inhib: qHTS Assay for Inhibitors of 15-hLO-2 (15-human lipoxygenase 2); AID 881, 2007; 0.56% of 110,000 active; Potency, µM (highest dose often 57.1 µM), inactives show at the top dose activity change, negative = inhibition, actives largely listed as inhibitors; Polyunsaturated fatty acid lipoxygenase ALOX15B (Homo sapiens), O15296; purified 15hLO-2, xylenol orange hydroperoxide absorbance; note: potency is the fitted concentration of half-maximal effect; nearly all actives have a fitted effect of over 60% in size
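Purified human 15hLO-2 (50 nM final) preincubated with compounds 15 min at room temperature in 25 mM Hepes pH 7.5, 0.01% Triton X-100, then 45 uM arachidonic acid added for 90 min; hydroperoxide detected via ferrous/xylenol orange, 573/405 nm absorbance ratio.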
IMPase cell inh: qHTS Assay for Identifying the Cell-Membrane Permeable IMPase Inhibitors; Inositol monophosphatase 1 (Rattus norvegicus), P97697; inhibition (IP1 accumulation), % at 46.1 µM; AID 901, 2007; 120,000 tested, under 10 active; CHO-M1 cells, IP1 accumulation, HTRF TR-FRET ratio; active = well fitted curve in the direction sought with a large enough effect in the signal ratio, not every such curve was filed as active; inconclusive = small, poorly fitted or top-dose-only effect, or a change in a side signal; inactive = no such curve, though single readings can be large or run the other way; the % refers to the signal ratio;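 note: cells stimulated with carbachol in lithium chloride buffer; plate controls were DMSO basal wells for no effect and reference inhibitor wells for full effect; higher means more IMPase inhibition seen as more IP1 and lower FRET ratio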
Target sequence (P97697 whole entry, looked up): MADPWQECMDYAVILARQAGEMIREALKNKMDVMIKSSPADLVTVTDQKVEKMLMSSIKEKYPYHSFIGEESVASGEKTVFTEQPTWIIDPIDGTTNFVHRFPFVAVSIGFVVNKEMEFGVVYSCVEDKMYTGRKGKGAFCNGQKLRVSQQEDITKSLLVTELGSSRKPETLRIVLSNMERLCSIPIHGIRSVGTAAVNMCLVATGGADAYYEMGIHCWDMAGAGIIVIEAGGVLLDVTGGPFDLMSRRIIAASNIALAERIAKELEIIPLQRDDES
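CHO-M1, 2000 cells/well, cultured 16–30 h; cpd up to 46 uM; carbachol (50 uM solution, stimulation buffer w/ 50 mM LiCl, pH 7.4), 30 min 37C; IP-One TR-FRET, 10 min RT; Ex 320/Em 665, 620; Hill-fit AC50.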
PNC assembly inh: High Content Assay for Compounds that inhibit the Assembly of the Perinucleolar Compartment | 3.1% of 140,000 active | activity change (PNC), negative = inhibition, % at 10 µM | PC3M PTB-GFP, PNC prevalence imaging, 16 h; hits give low values;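 active = readout at or below -70, meaning at least 70% loss of cells showing the perinucleolar compartment, a nuclear body marking cancer cells; inconclusive = readout between -30 and a set limit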;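 note: plate controls were DMSO wells for no effect and camptothecin positive control wells for full effect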
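Read-out is percentage of cells bearing a perinucleolar compartment, from automated 20x imaging of fixed, Hoechst-stained PC3M PTB-GFP cells. Cells were seeded 4 h, then exposed 16 h to compound (23 nl of library stock) in duplicate plates.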
ALOX12 inhib: qHTS Assay for Inhibitors of 12-hLO (12-human lipoxygenase). Potency, µM (doses to about 57.1 µM), for inactives: top-dose activity change, negative = inhibition, most hits filed as inhibitors. AID 1452, 2008. Polyunsaturated fatty acid lipoxygenase ALOX12 (Homo sapiens), P18054. purified 12-hLO, xylenol orange hydroperoxide absorbance. 0.12% of 150,000 active; note: potency is the fitted concentration of half-maximal effect; nearly all actives have a fitted effect of over 55% in size
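Hydroperoxide formation by human 12-lipoxygenase from 40 uM arachidonic acid was followed colorimetrically via ferric-xylenol orange complex, using the 573/405 nm absorbance ratio. Enzyme concentration was 150 nM, with 30 min reaction at room temperature.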
Starred values were filed as active, the others as inactive; u = inconclusive; x = no result given; [ ] = another dose, or the depositor's remark. A selection: hits, their analogues and other compounds. The true share with any hit is near 5.4%. Unless noted, calls come from the whole dose curve; as a rule, active = well fitted curve in the direction sought with a large enough effect; inconclusive = small, poorly fitted or top-dose-only effect, or another doubt; inactive = no such curve, though single readings can be large; an effect the other way counts as inactive or inconclusive. Unless noted, % is set by controls: 0 for no effect and ±100 for the full control effect.

SMILES	IMPase Li cell	HPGD block	ALOX15B inhib	IMPase cell inh	PNC assembly inh	ALOX12 inhib
CCc1c(C(=O)NC2CCCC2)csc1C	2.5%	14.1µM*	-3.2%	-6.2	-99.4*	-4.9%
COc1ccc(CCNC(=O)CSc2nncn2N)cc1OC	16.9%[38.3 µM]	-12.3%	2.4%	3.3	-82.3*	2.3%
Cc1cc(C(=O)Nc2sc3c(c2C#N)CCC(C(C)(C)C)C3)no1 (centres undefined)	13.3%[38.3 µM]	u	-0.5%	-0.8	u	-1.2%
CCOC(=O)C1CCN(c2nc3ccccc3nc2C(C#N)C(=O)NCCc2ccccc2)CC1 (centres undefined)	15.9%[38.3 µM]	17.8µM*	3.8%	2.5	22.3	u
CCn1c(SCC(=O)Nc2ccc3c(c2)OCO3)nc2c1c(=O)n(C)c(=O)n2C	29.8%[38.3 µM]	-3.1%	0.3%	1.4	u	2.8%
CCOC(=O)N1CCC(N2Cc3cccc(C(=O)Nc4ccc(F)cc4)c3C2=O)CC1	4.5%[38.3 µM]	-14.3%	5.0%	6.1	41.2	-7.5%
Cc1ccc(NC(=O)c2ccc(-c3nn(C)c(=O)c4ccccc34)cc2)cc1	35.3%[38.3 µM]	17.8µM*	-0.3%	-1.1	25.2	1.8%
CCOc1cc(-c2nc3c(c(CC)nn3-c3ccccc3)c3cc(OC)c(OC)cc23)ccc1O	x	x	x	-28.0	x	x
CC1=NN(C(=S)Nc2ccccc2)C(c2ccccc2)C1 (centres undefined)	-2.6%	-3.3%	x	x	11.7	-1.0%
CCCCCCCC#Cc1ccccc1/C=N/S(=O)c1ccc(C)cc1 (centres undefined)	-4.6%	12.6µM*	x	x	11.6	u
N#Cc1c(-c2ccc3c(c2)OCO3)csc1N	19.1%[38.3 µM]	-18.2%	-14.2%	0.8	-102.6*	-19.6%
O=C(c1sc(N2CCOCC2)nc1-c1ccccc1)N1CCCCC1	-0.1%	0.0%	x	3.1	9.7	-1.5%
COc1ccc(NC(=O)N(C2CCCCC2)C(C)c2cccnc2)c(OC)c1 (centres undefined)	5.6%[38.3 µM]	-3.7%	1.6%	10.3	-84.9*	-0.2%
CCC(=O)/C=C1/Sc2ccccc2N1CC	-4.2%	28.2µM*	x	5.0	4.4	-4.6%
Cc1cc(C)n(-c2nc3c(c(=O)[nH]c(=O)n3C)n2CC(O)c2ccccc2)n1 (centres undefined)	-3.3%[38.3 µM]	-21.3%	-4.2%	1.6	u	-2.6%
O=C1NC(c2ccccc2)C(C(=O)c2cccs2)=C1O (centres undefined)	-17.4%[38.3 µM]	-3.3%	8.5%	u	-107.1*	-2.7%
COc1ccc(CC(=O)N2CC(C)CC(C)C2)cc1 (centres undefined)	19.7%[38.3 µM]	28.2µM*	-3.8%	6.2	56.8	14.5%
Cc1cc(C(=O)NCc2cccs2)c(C)o1	13.1%[38.3 µM]	15.8µM*	-2.7%	3.6	14.6	-3.5%
COCCNC(=O)c1ccc2c(c1)nc(C)n2-c1cc(OC)c(OC)c(OC)c1	2.4%[38.3 µM]	14.1µM*	u	4.2	62.5	1.1%
CC(C)CC(=O)NCc1ccc(F)cc1	9.7%[38.3 µM]	15.8µM*	-23.0%	4.6	51.2	8.8%
O=C1N=C(O)CN1/N=C\c1ccc(-c2ccc([N+](=O)[O-])cc2)o1	13.1%	-24.0%	-27.0%	-2.3	x	-6.0%
Cc1cccc(NC(=O)CSc2nc(-c3ccccc3)c(C#N)c(=O)[nH]2)c1C	10µM*	-14.8%	-1.1%	u	32.3	-2.1%
Cc1ccc(C(=O)NC(=S)Nc2cccc(-c3nc4ccccc4s3)c2)cc1	0.2%	-8.1%	x	-14.1	-112.5*	-0.5%
O=C(CC(c1ccccc1)c1ccccc1)NCCO	23.3%[38.3 µM]	-9.6%	-7.6%	0.6	-0.9	-2.2%
CCCCC/C=C\C/C=C\CCCCCCCCCC(=O)NCCCC(=O)O	-1.9%	-4.3%	x	x	x	1.9%
SMILES	IMPase Li cell	HPGD block	ALOX15B inhib	IMPase cell inh	PNC assembly inh	ALOX12 inhib
Cc1ccc(CSc2nc3c(c(=O)[nH]2)CCC3)cc1	-3.9%[38.3 µM]	10µM*	-2.2%	5.0	2.5	0.5%
CCOc1cc(C2c3c(oc4ccccc4c3=O)C(=O)N2Cc2ccc3c(c2)OCO3)ccc1O (centres undefined)	x	x	x	-6.8	x	x
Cc1cccc(NC(=O)Cn2c(=O)n(CC3CCC(C(=O)NCCc4ccccc4)CC3)c(=O)c3ccccc32)c1 (centres undefined)	x	x	x	7.7	x	x
CCCCC/C=C\C/C=C\CCCCCCCC(=O)NCC(=O)O	1.4%	-11.9%	x	x	x	2.9%
O=C(COc1ccc(C(=O)c2ccc(F)cc2)cc1)NCc1ccc(F)cc1	12.4%	-17.1%	x	11.3	8.1	-3.7%
Oc1ccc2cc(SSc3ccc4cc(O)ccc4c3)ccc2c1	3.0%	-24.9%	-18.1%	x	x	-4.4%
CCCOc1ccc(-c2nn(-c3ccccc3)cc2/C=C2\SC(N)=NC2=O)cc1C	-6.1%	10µM*	x	-7.0	6.5	-2.2%
CCCCSc1nnc(CSc2nc3nc(C)cc(C)n3n2)o1	0.6%[38.3 µM]	25.1µM*	-2.8%	8.1	-5.9	0.2%
O=C(Cc1ccccc1)N/N=C/c1cccs1	-8.6%[38.3 µM]	-12.3%	-9.6%	-11.1	22.2	1.0%
CCN(CC)C(=O)c1sc(N)c(C#N)c1C	-0.1%[38.3 µM]	-13.4%	5.6%	-0.1	-94.9*	-2.9%
Cc1nn(-c2nnc(NC3CCCCC3)nn2)c(C)c1Br	19.0%	15.8µM*	x	x	-8.8	-3.8%
COc1cc(Cl)cc(/C=C/c2ccc3ccccc3n2)c1OC(C)=O	2.6%	u	x	x	-100.8*	3.0%

Assay outcomes as filed in PubChem.
